# Source: PubChem
# Compounds with a hit are over-represented: about 3.2% of the library has one in this group of screens.
# Marburg entry inh – blocks Marburg virus binding to or entry into cells; 1.8% of 300,000 active; Marburg virus pseudotyped entry inhibition, cell reporter; Potency, µM (doses to about 37.8 µM), for inactives: at the top dose activity change, negative = inhibition, most hits filed as inhibitors; AID 540276; calls by dose curve; tested in HEK293 cells
# FMDV inh – antivirals against foot and mouth disease virus | FMDV antiviral cell-based qHTS | Potency, µM (titrated, usually from 57.9 µM), for the others: at the top dose activity change, negative = inhibition, usual class: inhibitors | 1.2% of 410,000 active; calls by dose curve; tested in HEK293T cells; note: read-out not given here; nearly all actives have a fitted effect of over 45% in size
# Lassa entry inh – inhibitors of Lassa virus binding or cell entry | Lassa virus pseudotype entry inhibition, cell reporter | Potency, µM (series often up to 37.9 µM), for inactives: at the highest dose activity change, negative = inhibition, actives largely listed as inhibitors | 1.2% of 300,000 active; calls by dose curve; tested in HEK293 cells; note: nearly all actives have a fitted effect of over 50% in size
# VACV mCherry inh – vaccinia inhibition (mCherry reporter). Vaccinia virus mCherry reporter infection, fluorescence. Potency, µM (series often up to 36.5 µM), for inactives: at the top dose activity change, negative = inhibition, hits mostly inhibitors. 0.63% of 310,000 active; calls by dose curve; tested in A549 cells; note: nearly all actives have a fitted effect of over 35% in size
# Vaccinia Venus – vaccinia inhibition (Venus reporter) | Vaccinia virus Venus reporter expression, fluorescence | Potency, µM (doses to about 36.5 µM), for inactives: at the top dose activity change, negative = inhibition, actives largely listed as inhibitors | 0.46% of 330,000 active; calls by dose curve; tested in A549 cells; note: nearly all actives have a fitted effect of over 30% in size
# * = called active by the depositor; i = inactive; ? = inconclusive; · = no result given; [ ] = another dose, or the depositor's remark. % is set by controls: 0 for no effect and ±100 for the full control effect; potency is the fitted concentration of half-maximal effect.
SMILES,Marburg entry inh,FMDV inh,Lassa entry inh,VACV mCherry inh,Vaccinia Venus
Cn1cccc1C(=O)N1CCC2(CCN(Cc3ccccc3)CC2)CC1,·,-8.7%,·,·,·
COc1cc(/C=C/C(=O)c2c(O)ccc3c(C)cc(=O)oc23)ccc1O,?,?,?,-3.3%,?
CSc1nc(C(=O)N2CCOc3ccc(CN4CCN(Cc5ccccn5)CC4)cc3C2)cs1,·,40.0%,·,-11.5%,0.7%
COC(=O)c1ccc([C@H]2/C(=C(\O)c3ccc(OC)cc3)C(=O)C(=O)N2c2cc(C)on2)cc1,-24.3%[46.1 µM],·,·,·,·
O=C1OC(c2ccccc2)(c2ccc3cc(O)ccc3c2)c2ccccc21 (stereo not given),5.62µM*,8.5%,-28.4%[46.1 µM],7.94µM*,?
Cc1cc(O)cc(O)c1/C=N/NC(=O)c1ccc2c(c1)OCCO2,·,-15.8%,·,2µM*,?
O=C(Nc1ccccc1N1CCN(C(=O)c2ccccc2)CC1)c1ccc([N+](=O)[O-])o1,?,0.0%,-14.6%[46.1 µM],11.2µM*,?
Cc1nc2sccn2c1CN1CCOc2ccc(CN3C[C@@H](C)O[C@@H](C)C3)cc2C1,·,?,·,-26.6%,-26.3%
Cc1nc(NC(=O)c2ccc(Cl)cc2)nc2cc3c(cc12)OCO3,29.3%,-22.0%,6.4%,-12.3%,-28.2%
CCc1ccc(NC(=O)c2noc3c2CCCCC3)cc1,?,55.2%,-7.8%,·,·
Cc1ccc([C@H]2C[C@H](O)[C@@H](n3cc(-c4ccc(F)cc4)nn3)CN2C(=O)C2CCCCC2)cc1,?,-32.3%,·,3.8%,-24.7%
Cc1cc(C(=O)COC(=O)c2ccc3c(c2)NC(=O)CS3)c(C)n1CC1CCCO1 (stereo not given),?,28.2µM*,8.0%,-0.6%,-18.3%
O=C(CNC(=S)N(Cc1ccc(F)cc1)C1CCCCC1)NCC1CCCO1 (stereo not given),3.3%[46.1 µM],3.7%,-4.9%,-10.8%,-5.6%
NC(N)=Nc1ccc(/C=C2\C=Cc3ccccc32)cc1,·,·,·,-17.0%,?
CN1CCN(Cc2ccc(-c3cc4ncnc(Nc5ccc(OCc6cccc(F)c6)c(Cl)c5)c4s3)o2)CC1,·,·,19.9µM*,·,·
C=CCN1C(=O)C(Cc2ccc(OCC)cc2)S/C1=N\N=C\c1cccs1 (stereo not given),-27.3%,-15.4%,11.2µM*,·,1.3%
CCOC(=O)C1=C(CN2CCCCC2)NC(=O)NC1c1cc(C)ccc1C (stereo not given),9.2µM*,?,-24.7%[46.1 µM],-11.6%,-8.5%
O=C(NC1CCCCCC1)c1ccc(-n2cnnc2)cc1,·,8.2%,·,·,·
O=C(COc1cccc(NC(=O)c2cccc([N+](=O)[O-])c2)c1)c1ccc(F)cc1,?,?,?,-15.8%,?
CC(C)(C)OC(=O)N1CCN(c2ccc(CNC(=O)c3ccc(Cl)cc3)cc2)CC1,?,25.1µM*,?,·,·
CN1CCN(c2nc(-c3ccncc3)nc3ccccc23)CC1,7.94µM*,-15.5%,-5.1%,-4.6%,-29.0%
CCC(C)n1c(=S)[nH]c2c(sc3ccc([N+](=O)[O-])cc32)c1=O (stereo not given),-6.6%,35.5µM*,-0.4%,-10.7%,-6.4%
Cc1ccccc1CN1C(=O)CS/C1=N/N=C/c1ccco1,11.2%[46.1 µM],-14.6%,10µM*,-17.1%,-13.6%
COc1ccccc1NS(=O)(=O)c1cc(N2Cc3ccccc3C2=N)ccc1N1CCOCC1,7.08µM*,25.6%,?,-11.1%,-13.3%
Cc1ccc(S(=O)(=O)N2CCCCC2)cc1NC(=O)CSCC(=O)O,18.4%[46.1 µM],2.7%,4.3%,-4.3%,-7.0%
SMILES,Marburg entry inh,FMDV inh,Lassa entry inh,VACV mCherry inh,Vaccinia Venus
CC(=O)[C@]12C[C@@H]3CCCN(C(=O)N[C@@H]1c1ccccc1)[C@@H]32,0.3%[14.2 µM],·,·,·,·
Cc1nc(N2CCCCCC2)c2ccccc2n1,·,-30.0%,·,·,·
O=C(Oc1cccc(/C=N/Nc2nc(Nc3ccccc3)nc(N3CCOCC3)n2)c1)c1ccco1,?,0.0%,?,-29.6%,?
C=C1C(=O)[C@]23C[C@H]1CC[C@H]2[C@]1(C)[C@@H](O)CC[C@@](C)(C(=O)O)[C@H]1C[C@@H]3O,·,39.8µM*,·,?,-28.8%
CN1CCN(CCCNC(=O)c2ccc(CSCc3cccc(Cl)c3)o2)CC1,?,6.9%,11.2µM*,·,-26.1%
CN1C[C@H](CNC(=O)OCc2ccccc2)C[C@@H]2c3cccc4c3c(cn4C)C[C@H]21,5.62µM*,-16.7%,23.1µM*,-16.8%,-25.6%
O=C([C@@H]1CC=C[C@@H]2CCN(C3CCCCC3)C(=O)[C@@H]21)N1CCOCC1,·,·,·,i,-10.9%
CC1CCCN(C(=O)COC(=O)C2=COCCO2)C1 (stereo not given),?,30.0%,4.8%[46.1 µM],i,-4.4%
C[C@H](CO)N1C[C@H](C)[C@@H](CN(C)S(C)(=O)=O)Oc2ccc(NC(=O)Nc3ccc(C(F)(F)F)cc3)cc2C1=O,·,0.0%,·,-13.9%,-1.8%
COc1ccc(/C=N/Nc2nnc(C)n2N)cc1OC(C)=O,?,5.8%,?,22.4µM*,?
O=C(Nc1ccc(Cl)cc1)Nc1ccc(N2CCCC2)c(S(=O)(=O)Nc2ccccc2Cl)c1,1.58µM*,-8.9%,5.01µM*,?,?
COC(=O)C1=C(C(=O)OC)[C@@H]2N(Cc3ccccc3)c3ccccc3[C@@]23CCC(=O)N(CC2CCCCC2)C3=N1,11.5%[14.2 µM],·,·,·,·
CCOC(=O)Cc1csc(NC(=O)c2ccc(C)c(S(=O)(=O)N3CCOCC3)c2)n1,·,31.6µM*,·,·,·
CCOc1c(Br)cc(CNc2ccc3c(c2)OCCO3)cc1OC,?,25.1µM*,-7.0%,?,?
C/C(=N/NC(=O)c1cccs1)c1c(C)[nH]n(-c2nc3ccccc3s2)c1=O,4.61µM*,-14.6%,?,·,·
CCOC(=O)C1=C(O)/C(=C/c2cn(CC(=O)N3CCCC3)c3ccccc23)SC1=Nc1ccccc1,?,8.91µM*,-10.1%,-11.9%,18.6%
Nc1nc(SCn2nnc3ccccc3c2=O)n[nH]1,·,-9.5%,·,i,-9.9%
CN(C)c1nc(-c2cccnc2)nc2ccccc12,·,-6.2%,·,·,·
Cc1ccc(NC(=O)c2cc(-c3cc(Cl)ccc3C)n[nH]2)cc1NS(C)(=O)=O,·,25.1µM*,·,-1.6%,-21.0%
COC(=O)c1ccc(-c2cccc3c2OC(CNC(=O)/C=C/c2ccc(OC)c(OC)c2)C3)nc1 (stereo not given),·,-3.9%,·,-26.3%,-25.5%
CO[C@@H]1CN(C)C(=O)c2cc(NS(=O)(=O)c3ccc(C)cc3)ccc2OC[C@H](C)N(Cc2nccs2)C[C@H]1C,·,-14.2%,·,-5.0%,-16.6%
O=C(NCc1cccs1)c1ccc2ccccc2n1,4.8%,28.6%,6.51µM*,-21.0%,-8.1%
Cc1cc(=O)[nH]c(N/N=C/c2ccccc2Cl)n1,·,33.0%,·,·,·
COc1ccc(C(=O)OCC(=O)c2ccc(C3CCCCC3)cc2)cc1,?,?,2.24µM*,-10.0%,-3.7%
